In paper PMC7862700, “An all-to-all approach to the identification of sequence-specific readers for epigenetic DNA modifications on cytosine”:

Tests used:
Assay in all cases: DAPPL (digital affinity profiling via proximity ligation, sequencing); 10 mM Tris-HCl pH 7.5, 50 mM NaCl, 1 mM DTT, 4% glycerol, room temperature, 30 min; GST-TFs on glutathione beads, 16-mer random dsDNA library, 0.1% formaldehyde crosslink after washing; high values mean tight binding
Conditions in all cases: protein: recombinant; tags: N-terminal GST; dsDNA, one strand shown
[1] = molecular target: T1, FLI1 (Homo sapiens, UniProt Q01543 1-452)
T1 sequence: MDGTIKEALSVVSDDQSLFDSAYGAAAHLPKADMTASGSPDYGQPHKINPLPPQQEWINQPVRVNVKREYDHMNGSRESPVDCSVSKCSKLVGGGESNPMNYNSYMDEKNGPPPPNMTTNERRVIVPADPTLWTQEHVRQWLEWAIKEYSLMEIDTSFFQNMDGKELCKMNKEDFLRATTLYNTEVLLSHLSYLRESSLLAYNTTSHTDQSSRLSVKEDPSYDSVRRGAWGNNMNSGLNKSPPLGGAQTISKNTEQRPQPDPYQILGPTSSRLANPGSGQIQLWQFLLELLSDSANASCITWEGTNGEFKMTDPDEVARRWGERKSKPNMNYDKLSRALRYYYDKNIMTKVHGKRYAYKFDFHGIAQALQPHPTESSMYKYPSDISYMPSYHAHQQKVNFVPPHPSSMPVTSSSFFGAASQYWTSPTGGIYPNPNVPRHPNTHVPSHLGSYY
In short: (§1)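 Yeast served to express human transcription factors as GST fusions, which were then captured on glutathione beads and labelled with DNA barcodes. Pooled with a tag-only sample, they were incubated with 200 nmole of a 16-mer random double-stranded DNA library for 30 min at room temperature in Tris/NaCl/DTT/glycerol buffer, washed, crosslinked with 0.1% formaldehyde, ligated by proximity, amplified by PCR and sequenced. Dividing each hexamer's read frequency for a factor by its frequency for the tag-only sample gives the binding signal.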

[2] = molecular target: T2, GABPA (Homo sapiens, UniProt Q06546 1-454)
T2 sequence: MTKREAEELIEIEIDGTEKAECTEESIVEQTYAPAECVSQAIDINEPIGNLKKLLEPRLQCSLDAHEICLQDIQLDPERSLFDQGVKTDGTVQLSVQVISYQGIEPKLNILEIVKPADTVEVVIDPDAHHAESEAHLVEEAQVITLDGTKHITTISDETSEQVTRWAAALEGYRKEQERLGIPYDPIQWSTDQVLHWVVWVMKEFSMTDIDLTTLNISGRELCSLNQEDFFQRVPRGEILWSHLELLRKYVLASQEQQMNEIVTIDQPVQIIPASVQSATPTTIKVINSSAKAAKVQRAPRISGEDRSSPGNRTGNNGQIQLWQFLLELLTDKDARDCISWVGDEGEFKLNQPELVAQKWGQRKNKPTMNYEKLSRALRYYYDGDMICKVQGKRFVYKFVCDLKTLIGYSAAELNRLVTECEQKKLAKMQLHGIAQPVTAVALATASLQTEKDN
In short: as §1

[3] = molecular target: T3, ERG (Homo sapiens, UniProt P11308 1-479)
T3 sequence: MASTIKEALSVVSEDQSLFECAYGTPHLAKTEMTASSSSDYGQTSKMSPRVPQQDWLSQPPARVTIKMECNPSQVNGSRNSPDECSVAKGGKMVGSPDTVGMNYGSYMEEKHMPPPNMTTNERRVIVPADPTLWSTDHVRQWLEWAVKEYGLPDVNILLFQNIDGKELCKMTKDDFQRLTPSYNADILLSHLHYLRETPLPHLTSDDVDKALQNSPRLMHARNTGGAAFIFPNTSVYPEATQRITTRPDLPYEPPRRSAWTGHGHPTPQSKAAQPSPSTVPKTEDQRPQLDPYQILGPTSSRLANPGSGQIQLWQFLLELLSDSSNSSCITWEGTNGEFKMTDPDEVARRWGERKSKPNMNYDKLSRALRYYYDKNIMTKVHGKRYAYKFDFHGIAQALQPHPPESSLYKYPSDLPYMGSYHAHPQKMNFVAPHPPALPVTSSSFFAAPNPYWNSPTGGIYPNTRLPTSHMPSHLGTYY
In short: as §1

[4] = molecular target: ELF1 (Homo sapiens, UniProt P32519 1-619)
Chain of ELF1 (P32519 whole entry): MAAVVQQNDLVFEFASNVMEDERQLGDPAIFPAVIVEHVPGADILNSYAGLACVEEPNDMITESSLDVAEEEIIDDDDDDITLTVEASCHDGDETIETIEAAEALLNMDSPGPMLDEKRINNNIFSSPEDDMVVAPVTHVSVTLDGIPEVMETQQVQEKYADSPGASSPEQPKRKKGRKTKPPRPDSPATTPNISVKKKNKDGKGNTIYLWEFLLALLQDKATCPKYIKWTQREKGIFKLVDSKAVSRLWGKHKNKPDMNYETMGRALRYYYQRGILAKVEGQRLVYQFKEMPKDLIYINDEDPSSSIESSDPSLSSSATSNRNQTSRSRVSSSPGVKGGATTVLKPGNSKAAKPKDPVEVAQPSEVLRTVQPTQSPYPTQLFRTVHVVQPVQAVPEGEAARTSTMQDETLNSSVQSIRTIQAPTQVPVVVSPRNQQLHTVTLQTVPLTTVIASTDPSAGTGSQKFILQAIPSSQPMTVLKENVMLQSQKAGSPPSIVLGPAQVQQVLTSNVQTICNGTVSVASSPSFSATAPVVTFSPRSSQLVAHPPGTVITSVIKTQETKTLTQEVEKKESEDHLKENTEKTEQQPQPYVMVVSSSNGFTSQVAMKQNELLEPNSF
In short: as §1

[5] = molecular target: T4, EHF (Homo sapiens, UniProt Q9NZC4 1-300)
T4 sequence: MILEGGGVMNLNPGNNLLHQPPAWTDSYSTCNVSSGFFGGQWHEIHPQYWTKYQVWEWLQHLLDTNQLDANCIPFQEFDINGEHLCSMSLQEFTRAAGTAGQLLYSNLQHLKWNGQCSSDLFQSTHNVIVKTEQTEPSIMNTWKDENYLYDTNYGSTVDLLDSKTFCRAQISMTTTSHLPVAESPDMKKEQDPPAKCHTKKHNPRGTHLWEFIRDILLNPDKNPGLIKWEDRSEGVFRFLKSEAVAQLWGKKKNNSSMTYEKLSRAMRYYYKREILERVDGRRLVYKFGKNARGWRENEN
In short: as §1

[6] = molecular target: SPI1 (Homo sapiens, UniProt P17947 1-270)
In short: as §1

[7] = molecular target: SPIB (Homo sapiens, UniProt Q01892 1-262)
Chain of SPIB (Q01892 whole entry): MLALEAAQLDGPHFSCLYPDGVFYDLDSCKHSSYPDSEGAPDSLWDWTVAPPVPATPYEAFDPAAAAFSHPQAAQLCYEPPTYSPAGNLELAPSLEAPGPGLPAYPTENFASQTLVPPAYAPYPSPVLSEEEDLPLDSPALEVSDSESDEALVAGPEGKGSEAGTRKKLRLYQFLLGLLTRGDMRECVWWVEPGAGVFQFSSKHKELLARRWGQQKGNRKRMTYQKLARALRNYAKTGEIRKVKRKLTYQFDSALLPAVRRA
In short: as §1

[8] = molecular target: T5, ELK3 (Homo sapiens, UniProt P41970 1-407)
T5 sequence: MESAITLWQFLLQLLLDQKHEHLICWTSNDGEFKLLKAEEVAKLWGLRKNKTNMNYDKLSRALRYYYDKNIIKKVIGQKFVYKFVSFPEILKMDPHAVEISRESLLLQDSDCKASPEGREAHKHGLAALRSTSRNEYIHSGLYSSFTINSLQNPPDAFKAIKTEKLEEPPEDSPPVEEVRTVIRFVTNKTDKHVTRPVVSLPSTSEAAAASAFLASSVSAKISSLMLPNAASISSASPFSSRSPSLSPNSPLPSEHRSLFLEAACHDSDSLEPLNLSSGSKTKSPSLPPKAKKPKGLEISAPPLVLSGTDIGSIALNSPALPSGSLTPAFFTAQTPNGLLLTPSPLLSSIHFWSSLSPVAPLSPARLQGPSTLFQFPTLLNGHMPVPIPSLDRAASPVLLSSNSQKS
In short: as §1

[9] = molecular target: T6, SPIC (Homo sapiens, UniProt Q8N5J4 1-248)
T6 sequence: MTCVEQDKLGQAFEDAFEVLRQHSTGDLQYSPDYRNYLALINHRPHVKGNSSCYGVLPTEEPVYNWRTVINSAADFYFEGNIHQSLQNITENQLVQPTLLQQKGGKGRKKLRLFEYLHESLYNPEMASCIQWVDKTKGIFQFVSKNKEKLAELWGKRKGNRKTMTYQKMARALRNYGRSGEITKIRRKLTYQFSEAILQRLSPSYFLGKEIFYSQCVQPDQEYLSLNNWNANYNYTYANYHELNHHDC
In short: as §1

[10] = molecular target: ELF4 (Homo sapiens, UniProt Q99607 1-663)
Chain of ELF4 (Q99607 whole entry): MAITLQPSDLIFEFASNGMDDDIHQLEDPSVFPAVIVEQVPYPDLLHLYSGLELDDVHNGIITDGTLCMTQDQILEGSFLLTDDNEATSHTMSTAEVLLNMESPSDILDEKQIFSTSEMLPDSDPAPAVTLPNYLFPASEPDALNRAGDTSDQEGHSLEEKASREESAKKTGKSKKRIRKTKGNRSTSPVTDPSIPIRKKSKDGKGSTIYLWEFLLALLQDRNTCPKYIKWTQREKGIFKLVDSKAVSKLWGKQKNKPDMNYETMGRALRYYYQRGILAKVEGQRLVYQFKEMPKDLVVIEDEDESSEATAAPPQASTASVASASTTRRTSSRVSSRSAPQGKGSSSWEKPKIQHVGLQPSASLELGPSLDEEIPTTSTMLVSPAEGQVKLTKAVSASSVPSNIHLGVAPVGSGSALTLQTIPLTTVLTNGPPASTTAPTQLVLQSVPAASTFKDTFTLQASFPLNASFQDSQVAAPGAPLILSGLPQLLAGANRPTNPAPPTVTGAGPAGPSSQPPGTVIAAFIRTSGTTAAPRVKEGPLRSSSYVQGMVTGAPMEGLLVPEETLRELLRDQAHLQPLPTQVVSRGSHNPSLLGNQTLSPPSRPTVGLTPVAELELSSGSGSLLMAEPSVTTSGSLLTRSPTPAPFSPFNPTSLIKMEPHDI
In short: as §1

[11] = molecular target: T7, ELK4 (Homo sapiens, UniProt P28324-2 1-405)
T7 sequence: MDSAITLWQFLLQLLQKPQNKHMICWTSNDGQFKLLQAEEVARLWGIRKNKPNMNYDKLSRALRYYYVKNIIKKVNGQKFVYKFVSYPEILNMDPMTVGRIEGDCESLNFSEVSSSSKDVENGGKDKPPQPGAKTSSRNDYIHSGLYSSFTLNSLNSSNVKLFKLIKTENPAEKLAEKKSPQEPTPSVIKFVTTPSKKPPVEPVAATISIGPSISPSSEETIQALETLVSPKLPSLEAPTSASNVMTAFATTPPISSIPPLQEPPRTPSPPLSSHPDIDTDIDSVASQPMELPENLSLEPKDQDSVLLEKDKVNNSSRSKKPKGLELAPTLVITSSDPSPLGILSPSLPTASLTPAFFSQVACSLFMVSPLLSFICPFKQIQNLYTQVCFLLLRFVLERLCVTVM
In short: as §1

[12] = molecular target: T8, ETV2 (Homo sapiens, UniProt O00321 1-342)
T8 sequence: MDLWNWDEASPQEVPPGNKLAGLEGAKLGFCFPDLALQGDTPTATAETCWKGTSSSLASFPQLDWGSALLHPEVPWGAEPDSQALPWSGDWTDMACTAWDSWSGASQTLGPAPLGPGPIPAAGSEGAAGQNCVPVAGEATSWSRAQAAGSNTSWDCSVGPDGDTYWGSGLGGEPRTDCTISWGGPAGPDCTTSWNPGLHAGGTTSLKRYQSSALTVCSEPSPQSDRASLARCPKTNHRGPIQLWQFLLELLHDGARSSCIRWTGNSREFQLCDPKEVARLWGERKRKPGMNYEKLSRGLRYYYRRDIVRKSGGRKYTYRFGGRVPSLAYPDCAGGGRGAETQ
In short: as §1

[13] = molecular target: T9, ELF3 (Homo sapiens, UniProt P78545 1-371)
T9 sequence: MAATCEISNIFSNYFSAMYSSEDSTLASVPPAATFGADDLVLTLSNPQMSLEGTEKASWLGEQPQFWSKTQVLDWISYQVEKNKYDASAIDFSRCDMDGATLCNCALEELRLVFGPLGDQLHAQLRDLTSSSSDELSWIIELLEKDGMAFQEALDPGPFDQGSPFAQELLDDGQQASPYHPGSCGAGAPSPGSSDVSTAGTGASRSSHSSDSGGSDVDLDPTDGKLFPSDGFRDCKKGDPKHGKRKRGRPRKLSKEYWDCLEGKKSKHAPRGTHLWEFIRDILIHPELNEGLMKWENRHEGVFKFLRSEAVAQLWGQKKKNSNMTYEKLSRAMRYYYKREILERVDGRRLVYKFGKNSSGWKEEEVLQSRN
In short: as §1

[14] = molecular target: T10, ERF (Homo sapiens, UniProt P50548 1-548)
T10 sequence: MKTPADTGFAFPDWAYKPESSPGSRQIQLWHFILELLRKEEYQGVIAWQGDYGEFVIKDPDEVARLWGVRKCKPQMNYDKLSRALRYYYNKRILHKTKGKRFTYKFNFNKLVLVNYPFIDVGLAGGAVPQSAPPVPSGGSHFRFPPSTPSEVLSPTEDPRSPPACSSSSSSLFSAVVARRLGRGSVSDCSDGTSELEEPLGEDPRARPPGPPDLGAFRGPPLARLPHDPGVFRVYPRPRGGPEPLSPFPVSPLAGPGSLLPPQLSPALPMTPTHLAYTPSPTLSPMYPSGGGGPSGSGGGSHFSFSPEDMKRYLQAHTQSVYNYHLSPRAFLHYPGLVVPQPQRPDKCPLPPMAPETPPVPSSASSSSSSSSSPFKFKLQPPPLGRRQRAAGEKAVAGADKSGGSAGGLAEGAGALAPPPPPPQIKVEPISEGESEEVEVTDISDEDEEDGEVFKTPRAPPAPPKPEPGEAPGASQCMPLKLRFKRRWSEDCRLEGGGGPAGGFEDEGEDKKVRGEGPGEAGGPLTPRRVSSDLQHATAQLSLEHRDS
In short: as §1

[15] = molecular target: T11, ETV3L (Homo sapiens, UniProt Q6ZN32 1-361)
T11 sequence: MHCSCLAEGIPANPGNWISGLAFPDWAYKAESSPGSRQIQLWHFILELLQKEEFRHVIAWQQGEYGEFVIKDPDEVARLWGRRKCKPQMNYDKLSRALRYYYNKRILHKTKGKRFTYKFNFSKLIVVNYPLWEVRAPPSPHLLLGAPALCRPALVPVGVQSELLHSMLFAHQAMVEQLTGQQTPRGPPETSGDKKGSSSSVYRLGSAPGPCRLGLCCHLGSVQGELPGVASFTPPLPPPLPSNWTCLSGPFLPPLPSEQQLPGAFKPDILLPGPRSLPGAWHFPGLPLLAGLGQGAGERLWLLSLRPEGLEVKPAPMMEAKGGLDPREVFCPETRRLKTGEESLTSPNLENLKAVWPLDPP
In short: as §1

[16] = molecular target: T12, ETV7 (Homo sapiens, UniProt Q9Y603 1-341)
T12 sequence: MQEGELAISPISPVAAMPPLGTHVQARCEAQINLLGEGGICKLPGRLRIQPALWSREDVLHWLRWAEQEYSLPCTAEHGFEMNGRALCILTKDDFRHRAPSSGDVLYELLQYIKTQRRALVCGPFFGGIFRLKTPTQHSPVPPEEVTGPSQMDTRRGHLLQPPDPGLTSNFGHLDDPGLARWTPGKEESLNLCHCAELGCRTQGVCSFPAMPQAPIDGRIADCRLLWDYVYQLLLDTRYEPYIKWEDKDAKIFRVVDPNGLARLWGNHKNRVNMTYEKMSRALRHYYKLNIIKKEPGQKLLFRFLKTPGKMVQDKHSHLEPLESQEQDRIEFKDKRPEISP
In short: as §1

[17] = molecular target: ETV6 (Homo sapiens, UniProt P41212 1-452)
Chain of ETV6 (P41212 whole entry): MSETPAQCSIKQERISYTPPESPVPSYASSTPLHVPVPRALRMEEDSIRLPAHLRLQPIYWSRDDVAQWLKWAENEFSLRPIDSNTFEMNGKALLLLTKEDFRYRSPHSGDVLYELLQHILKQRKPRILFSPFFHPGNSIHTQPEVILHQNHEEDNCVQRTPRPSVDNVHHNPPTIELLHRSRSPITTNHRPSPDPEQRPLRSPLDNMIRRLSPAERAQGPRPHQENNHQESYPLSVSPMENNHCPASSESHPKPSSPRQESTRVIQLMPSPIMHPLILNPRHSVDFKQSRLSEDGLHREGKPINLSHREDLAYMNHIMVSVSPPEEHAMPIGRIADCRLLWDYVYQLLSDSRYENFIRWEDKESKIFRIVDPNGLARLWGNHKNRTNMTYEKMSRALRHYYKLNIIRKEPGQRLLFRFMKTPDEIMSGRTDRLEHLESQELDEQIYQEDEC
In short: as §1

CATTGC
binding signal [1]: 1.22 fold enrichment (6-mer frequency, TF over GST control) | binding signal [2]: 1.08 fold enrichment (6-mer frequency, TF over GST control) | binding signal [3]: 1.11 fold enrichment (6-mer frequency, TF over GST control) | binding signal [4]: 1.09 fold enrichment (6-mer frequency, TF over GST control) | binding signal [5]: 1.15 fold enrichment (6-mer frequency, TF over GST control) | binding signal [6]: 1.05 fold enrichment (6-mer frequency, TF over GST control) | binding signal [7]: 1 fold enrichment (6-mer frequency, TF over GST control) | binding signal [8]: 1.15 fold enrichment (6-mer frequency, TF over GST control) | binding signal [9]: 1.16 fold enrichment (6-mer frequency, TF over GST control) | binding signal [10]: 1.11 fold enrichment (6-mer frequency, TF over GST control) | binding signal [11]: 1.04 fold enrichment (6-mer frequency, TF over GST control) | binding signal [12]: 1.3 fold enrichment (6-mer frequency, TF over GST control) | binding signal [13]: 1.04 fold enrichment (6-mer frequency, TF over GST control) | binding signal [14]: 1.11 fold enrichment (6-mer frequency, TF over GST control) | binding signal [15]: 1.08 fold enrichment (6-mer frequency, TF over GST control) | binding signal [16]: 1.14 fold enrichment (6-mer frequency, TF over GST control) | binding signal [17]: 1.09 fold enrichment (6-mer frequency, TF over GST control)
